Assay results: PubChem BioAssay AID2284377 (EPA ToxCast)
Inconclusive results are not listed. Calls of active or inactive are those of the source. The calls were made as follows: active = hit-call score of the fitted dose curve at least 0.9, where 1 is the maximum; inconclusive = response in the unintended direction; inactive = score below 0.9.

Target: Estrogen receptor (Homo sapiens) (UniProt P03372)
Assay: ERF_TW_NR_COA_hESR1: Eurofins (ERF) Nuclear Receptor (NR) Functional Coactivator Assay for human Estrogen Receptor alpha (ERa) Agonism
Experimental: ERF_TW_NR_COA_hESR1 is a biochemical, single-readout assay that uses extracted gene-proteins in a cell-free assay. Measurements were taken 0.16 hours after chemical dosing in a 96-well plate. See ERalpha Human Estrogen NHR Functional Agonist Coactivator Assay, Panlabs.ERF_TW_NR_COA_hESR1 is an assay component calculated from the ERF_TW_NR_COA_hESR1 assay. It is designed to measure FRET using a type of binding reporter as detected by fluorescence intensity of estriol with fluorimetry technology.Data from the assay component ERF_TW_NR_COA_hESR1 was analyzed at the assay endpoint, ERF_TW_NR_COA_hESR1, in the positive analysis fitting direction relative to DMSO as the negative control and baseline of activity. Using a type of binding reporter, gain-of-signal activity can be used to understand changes in binding as they relate to gene ESR1. To generalize the intended target to other relatable targets, this assay endpoint is annotated to the nuclear receptor intended target family, where the subfamily is steroid.
Test compound and/or vehicle is incubated with the 7 nM estrogen receptor alpha (ERalpha)-LBD and coactivator peptide for 10 minutes at RT. Determination of the amount of complex formed is read spectrofluorimetrically at 520 nm/490 nm. Test compound-induced increase fluorescence by 50 percent or more (>/=50%) relative to the 1 uM Estriol response indicates possible ERalpha receptor agonist activity.

Sequence of Estrogen receptor (Homo sapiens) (P03372 whole entry, looked up): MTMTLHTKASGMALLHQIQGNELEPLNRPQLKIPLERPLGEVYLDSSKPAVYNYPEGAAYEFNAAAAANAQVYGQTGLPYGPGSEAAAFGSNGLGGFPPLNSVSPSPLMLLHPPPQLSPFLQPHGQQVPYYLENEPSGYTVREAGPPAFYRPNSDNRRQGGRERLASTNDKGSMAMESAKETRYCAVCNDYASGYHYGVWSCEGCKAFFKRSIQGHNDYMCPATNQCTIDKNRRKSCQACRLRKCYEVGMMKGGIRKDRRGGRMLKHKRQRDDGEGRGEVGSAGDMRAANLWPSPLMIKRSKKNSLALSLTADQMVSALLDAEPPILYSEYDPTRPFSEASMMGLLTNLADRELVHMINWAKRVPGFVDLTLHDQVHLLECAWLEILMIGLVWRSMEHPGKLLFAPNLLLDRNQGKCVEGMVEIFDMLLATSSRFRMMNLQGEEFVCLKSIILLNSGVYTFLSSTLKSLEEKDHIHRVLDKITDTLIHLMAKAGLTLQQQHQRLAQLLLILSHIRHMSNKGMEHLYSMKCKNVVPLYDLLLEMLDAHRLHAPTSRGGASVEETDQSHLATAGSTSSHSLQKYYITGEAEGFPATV

Compound	AC50	outcome
OCC(F)(F)OC(F)(F)C(F)(F)OC(F)(F)C(F)(F)OC(F)(F)CO	3.43 µM (active)	
OCC(F)(F)OC(F)(F)C(F)(F)OC(F)(F)C(F)(F)OC(F)(F)F		inactive
NS(=O)(=O)C(F)(F)C(F)(F)C(F)(F)C(F)(F)C(F)(F)C(F)(F)C(F)(F)C(F)(F)F		inactive
